High-throughput results: PubChem, several laboratories
HSP90 refold inh – HSP90 inhibitors, primary screen, cell lysate, luminescence; Heat shock protein HSP 90 (rabbit reticulocyte lysate; luciferase refolding); Rabbit reticulocyte lysate, luciferase refolding luminescence, 3 h; inhibition, % at 5.6 µM; 290,000 tested, 0.91% active; AID 1789, 2009;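 active means inhibition above the screen-wide mean plus 3 SD, computed separately per campaign, cut at about 16% in these data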;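 further: 0% = DMSO wells and 100% = 60 µM geldanamycin wells; inhibitors lower the luminescence because luciferase stays unfolded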
HSF1 activator – HSF-1 activators, primary screen, NIH3T3-HGL cells, MG132 stress, luminescence, single point | activation, % at 9 µM | NIH3T3-HGL HSF-1 luciferase reporter, 8 h; 100% = twice DMSO control signal | 300,000 tested, 1.7% active;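 active means mean replicate activation of at least 50% with a set share of replicates each reaching 50%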;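 further: 0% = median of the neutral control wells and 100% = twice that signal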
HSF1 inh – HSF1 inhibitors in luciferase reporter cells, primary screen, cell-based, NIH3T3, luminescence | NIH3T3-HGL HSE-luciferase, MG132-induced, luminescence 8 h; hits give low values | activity change, negative = inhibition, % at 7.5 µM (by protocol) | 300,000 tested, 0.77% active;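 active means more than half of replicate wells show activity change below -50%, luminescence cut by over half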;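 further: luciferase reports HSF-1 transcriptional activity via heat shock element; 0% = median of DMSO wells and -100% = zero luminescence signal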
GAA850 FXN act – FXN promoter activators, primary screen, cell-based, luciferase luminescence, HEK293 lucGAA850; HEK293 lucGAA850 FXN promoter luciferase reporter, 24 h; percent of 10 µM SAHA response; activation, % at 6 µM; 360,000 tested, 0.56% active;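 active means activation above the average of all compounds screened plus 3 SD, cutoff fixed separately per campaign, cut at about 7.5% in these data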;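 further: 0% = DMSO wells and 100% = 10 µM SAHA wells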
AHR act – AHR activators, primary screen, cell-based, luminescence, luciferase reporter, human; AHR-responsive luciferase reporter cells; AID 2796, 2010; 320,000 tested, 2.5% active; Aryl hydrocarbon receptor (Homo sapiens), P35869; activation, % at 5 µM; in the data active means activation above about 47%;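 further: 0% = vehicle wells and 100% = reference agonist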
Target sequence (P35869 whole entry, looked up): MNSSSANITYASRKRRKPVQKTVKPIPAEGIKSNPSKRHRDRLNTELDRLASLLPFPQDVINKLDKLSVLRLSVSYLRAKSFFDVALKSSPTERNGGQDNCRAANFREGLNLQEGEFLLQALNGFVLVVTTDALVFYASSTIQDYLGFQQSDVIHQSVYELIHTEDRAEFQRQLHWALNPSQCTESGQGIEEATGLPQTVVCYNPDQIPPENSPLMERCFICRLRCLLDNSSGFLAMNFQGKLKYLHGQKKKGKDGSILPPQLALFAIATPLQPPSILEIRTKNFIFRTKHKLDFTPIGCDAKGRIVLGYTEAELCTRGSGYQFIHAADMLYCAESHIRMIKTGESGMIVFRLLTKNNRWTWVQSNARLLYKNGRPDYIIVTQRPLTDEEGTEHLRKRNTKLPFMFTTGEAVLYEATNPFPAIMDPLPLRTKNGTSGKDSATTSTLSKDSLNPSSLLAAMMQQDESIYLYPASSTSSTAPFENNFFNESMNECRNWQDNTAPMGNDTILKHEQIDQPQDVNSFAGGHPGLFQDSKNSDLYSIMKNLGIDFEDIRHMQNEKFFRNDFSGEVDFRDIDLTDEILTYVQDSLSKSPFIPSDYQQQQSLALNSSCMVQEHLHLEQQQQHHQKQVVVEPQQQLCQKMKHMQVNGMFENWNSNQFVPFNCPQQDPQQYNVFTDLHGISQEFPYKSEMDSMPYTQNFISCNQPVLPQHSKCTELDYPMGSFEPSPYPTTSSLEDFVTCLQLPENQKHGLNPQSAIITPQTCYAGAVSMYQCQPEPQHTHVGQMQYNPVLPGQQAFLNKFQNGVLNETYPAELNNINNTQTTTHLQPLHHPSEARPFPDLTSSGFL
DAX1 inh – DAX1 (NR0B1) inhibitors, primary screen, cell-based, HEK293, Gal4-DAX1, luciferase luminescence. HEK293 Gal4-DAX1 luciferase reporter. inhibition, % at 6.75 µM. 340,000 tested, 0.99% active. AID 504766, 2011. Nuclear receptor subfamily 0 group B member 1 (Homo sapiens), P51843;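 active means inhibition above the mean over all tested compounds plus 3 SD, cut at about 4.2% in these data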;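 further: 0% = DAX1-transfected cells with DMSO and 100% = empty-vector control cells with DMSO; inhibition shows as a rise in luminescence from relieved DAX1 repression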
An asterisk follows results filed as active. Shown are actives, neighbours in structure and some others; about 5.9% of the full set was active somewhere.

How did O=C(NCCc1ccccc1)c1cccnc1 do in these assays?
HSP90 refold inh: 1; HSF1 activator: -22; HSF1 inh: -6; GAA850 FXN act: 2; AHR act: 2; DAX1 inh: 2

Results for CCN1C(=O)c2cccc3c(S(=O)(=O)Nc4ncccc4C)ccc1c23 ?
HSP90 refold inh: 1; HSF1 activator: 89*; HSF1 inh: 41; GAA850 FXN act: 7; AHR act: 4; DAX1 inh: 2

How did O=C(O)C1OC1(c1ccccc1Cl)c1ccccc1Cl (stereo unspecified) do in these assays?
GAA850 FXN act: 3; DAX1 inh: 2

What do the screens show for `COc1ccc(/C=N/Nc2ccc([N+](=O)[O-])cc2)cc1O`?
HSP90 refold inh: -9; HSF1 activator: 20; HSF1 inh: 28; GAA850 FXN act: 1; AHR act: 7; DAX1 inh: 7.8*

How did Cc1cccc(OCC(=O)Nc2cccc(C(=O)NCC(C)C)c2)c1 do in these assays?
HSP90 refold inh: -2; HSF1 activator: -85; HSF1 inh: -81*; GAA850 FXN act: -2; AHR act: 1; DAX1 inh: -1

How did CCCCC(=O)N(C)c1c(C)nc2ccc(C(=O)N(C)Cc3ccco3)cn12 do in these assays?
GAA850 FXN act: -1

Results for CCCc1cc(C(=O)Nc2nccs2)cs1 ?
HSP90 refold inh: 5; HSF1 activator: 86*; HSF1 inh: 53; GAA850 FXN act: 3; AHR act: 4; DAX1 inh: 0

What do the screens show for `O=C(O)CNS(=O)(=O)Cc1ccccc1`?
HSP90 refold inh: 7; HSF1 activator: -3; HSF1 inh: -4; GAA850 FXN act: 0; AHR act: 5; DAX1 inh: 2

What do the screens show for `O=C(c1ccc(CS(=O)(=O)c2c(Cl)cccc2Cl)o1)N1CCN(c2ccccn2)CC1`?
HSP90 refold inh: -1; HSF1 activator: 5; HSF1 inh: -3; GAA850 FXN act: 1; AHR act: 94*; DAX1 inh: -1

Results for O=C(c1ccccc1)n1ccn(-c2ccccc2)c1=S ?
HSP90 refold inh: 10; HSF1 activator: 1; HSF1 inh: 1; GAA850 FXN act: -1; AHR act: 51*; DAX1 inh: 0

What do the screens show for `CCc1nc2ccc(C(=O)N3CCN(CC)CC3)cc2nc1CC`?
HSP90 refold inh: -2; HSF1 activator: -2; HSF1 inh: 0; GAA850 FXN act: 0; AHR act: 2; DAX1 inh: 1

How did Cc1nn(-c2ccccc2)c(Cl)c1/C=N/NC(=O)OC(C)(C)C do in these assays?
HSP90 refold inh: -2; HSF1 activator: 22; HSF1 inh: 3; GAA850 FXN act: -3; AHR act: 1; DAX1 inh: 0

Results for COc1cc(OC)cc(C(=O)NCC(=O)OCc2nc3ccccc3s2)c1 ?
HSP90 refold inh: 3; HSF1 activator: 6; HSF1 inh: 11; GAA850 FXN act: 3; AHR act: 22; DAX1 inh: 6.9*

What do the screens show for `C(=C/c1ccnc2nc(SC/C=C/c3ccccc3)nn12)/c1ccccc1`?
HSP90 refold inh: 4; HSF1 activator: 101*; HSF1 inh: 61; GAA850 FXN act: 0; AHR act: 0; DAX1 inh: 0

Results for Cc1ccc(Nc2nc(-c3ccccc3)c(CC(=O)O)s2)cc1 ?
HSP90 refold inh: -2; HSF1 activator: 63*; HSF1 inh: 36; GAA850 FXN act: 5; AHR act: 30; DAX1 inh: 0

How did Clc1ccc(C2=CSC3=NCCN23)cc1Cl do in these assays?
HSP90 refold inh: 0; HSF1 activator: 22; HSF1 inh: 5; GAA850 FXN act: 2; AHR act: 14; DAX1 inh: 2

How did CCOC(=O)c1cc(-c2ccc(OC(F)F)cc2)nc2nc(SC)[nH]c(=O)c12 do in these assays?
HSP90 refold inh: 4; HSF1 activator: 2; HSF1 inh: 0; GAA850 FXN act: 4; AHR act: 11; DAX1 inh: -2

What do the screens show for `CCOc1ccc2nc(NC(=O)CCn3cccc3)sc2c1`?
HSP90 refold inh: -1; HSF1 activator: 24; HSF1 inh: 7; GAA850 FXN act: 1; AHR act: 59*; DAX1 inh: 0

Results for CC(=O)Nc1ccc2c(c1)OCO2 ?
HSP90 refold inh: -3; HSF1 activator: -3; HSF1 inh: 1; GAA850 FXN act: 2; AHR act: 1; DAX1 inh: -1

Results for Cc1ccc(C(=O)C(C)N(C(=O)c2ccc(Cl)cc2Cl)N2C(=O)CCCC2=O)cc1 (stereo unspecified) ?
HSP90 refold inh: -1; HSF1 activator: -5; HSF1 inh: -6; GAA850 FXN act: 0; AHR act: 1; DAX1 inh: 1

What do the screens show for `Cc1cccc(OCCCC(=O)Nc2nccs2)c1`?
HSP90 refold inh: 0; HSF1 activator: 67*; HSF1 inh: 38; GAA850 FXN act: 0; AHR act: -2; DAX1 inh: 0

What do the screens show for `COCC(=O)OC/C(O)=C(\C#N)c1nc2ccccc2[nH]1`?
HSP90 refold inh: 5; HSF1 activator: -2; HSF1 inh: 2; GAA850 FXN act: 7; AHR act: 7; DAX1 inh: 4.7*

What do the screens show for `Cc1nc2c(ncn2-c2ccccc2)c(=O)n1NC(=O)CN1CCOCC1`?
HSP90 refold inh: -3; HSF1 activator: -64; HSF1 inh: -57*; GAA850 FXN act: 0; AHR act: -2; DAX1 inh: 0

How did O=c1nccc(N/N=C/c2cccc(O)c2)[nH]1 do in these assays?
HSP90 refold inh: 4; HSF1 activator: 1; HSF1 inh: 7; GAA850 FXN act: 1; AHR act: 10; DAX1 inh: 1

What do the screens show for `CCN(Cc1ccccc1)C(=O)c1ccc(CS(=O)c2ccccc2C)o1` (stereo unspecified)?
HSP90 refold inh: -1; HSF1 activator: 12; HSF1 inh: -2; GAA850 FXN act: -1; AHR act: 4; DAX1 inh: 0

How did O=C(Nc1ccc(Cl)c(Cl)c1)c1cccnc1 do in these assays?
HSP90 refold inh: 5; HSF1 activator: 13; HSF1 inh: 16; GAA850 FXN act: 4; AHR act: 71*; DAX1 inh: 6.3*

What do the screens show for `COC(=O)Nc1nnc(-c2ccncc2)s1`?
HSP90 refold inh: 1; HSF1 activator: -2; HSF1 inh: -1; GAA850 FXN act: 2; AHR act: 14; DAX1 inh: 0

What do the screens show for `O=C1NC(=S)S/C1=C/c1ccc(OC(=O)c2ccco2)cc1`?
HSP90 refold inh: -4; HSF1 activator: 55*; HSF1 inh: 19; GAA850 FXN act: 0; AHR act: 3; DAX1 inh: 0
